Experimental data: article PMC5913336, “True equilibrium measurement of transcription factor-DNA binding affinities using automated polarization microscopy”

These sequences were tested against T1, Slp1-FL (Drosophila melanogaster, UniProt P32030) (assay: FP; 33 mM phosphate pH 7.0, 90 mM NaCl, 0.01% Tween 20, 0.1 mM DTT, 0.5% agarose; room temperature). Settings: tags: N-GST (pGEX-6P-1, kept); dsDNA, one strand shown.
T1 sequence: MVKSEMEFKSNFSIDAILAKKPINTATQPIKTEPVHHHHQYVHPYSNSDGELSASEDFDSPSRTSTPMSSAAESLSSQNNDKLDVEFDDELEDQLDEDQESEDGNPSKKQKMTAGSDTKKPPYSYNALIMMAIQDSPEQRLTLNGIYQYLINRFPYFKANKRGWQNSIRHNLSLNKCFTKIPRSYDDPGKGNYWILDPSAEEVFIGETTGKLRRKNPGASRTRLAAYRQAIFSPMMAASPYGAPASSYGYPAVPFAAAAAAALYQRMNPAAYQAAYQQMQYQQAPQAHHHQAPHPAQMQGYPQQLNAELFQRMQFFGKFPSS

Row | Sequence | binding signal
1 | ACGTGTTTACACTAA | 10.7 Kd / Kd of best base at the position
2 | ACGTTTTTACACTTA | 21.2 Kd / Kd of best base at the position
3 | TCGTGTTTACACTTA | 1.19 Kd / Kd of best base at the position
4 | ACGTGTTTACTCTTA | 2.44 Kd / Kd of best base at the position

Each sequence was assayed against T2, Gt (Drosophila melanogaster, UniProt P39572 369-448) in the same assay as above. Settings: tags: N-GST (pGEX-6P-1, kept); chain copies: 2; dsDNA, one strand shown.
T2 sequence: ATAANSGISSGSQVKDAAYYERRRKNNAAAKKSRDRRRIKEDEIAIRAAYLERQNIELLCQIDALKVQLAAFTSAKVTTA

Row | Sequence | binding signal | Kd
5 | ATTACGTATCC | 549 Kd / Kd of best base at the position | –
6 | ATAACGTAACC | 174 Kd / Kd of best base at the position | –
7 | ATTCCGTAACC | 1830 Kd / Kd of best base at the position | –
8 | ATTACGTGACC | 18.9 Kd / Kd of best base at the position | –
9 | ATTACGCAACC | 4.03 Kd / Kd of best base at the position | –
10 | ATTACATAACC | 3.03 Kd / Kd of best base at the position | –
11 | GTTACGTAACC | 1.09 Kd / Kd of best base at the position | –
12 | ATTACGGAACC | 460 Kd / Kd of best base at the position | –
13 | ATTACGTCACC | 5.02 Kd / Kd of best base at the position | –
14 | ATTACGTAACT | 4.28 Kd / Kd of best base at the position | –
15 | ATTATGTAACC | 3.81 Kd / Kd of best base at the position | –
16 | ATTACGTTACC | 518 Kd / Kd of best base at the position | –
17 | ATTACGTAACC | – | ~0.9 nM
18 | ATTACGTACCC | 1620 Kd / Kd of best base at the position | –
19 | ATTACGAAACC | 316 Kd / Kd of best base at the position | –
20 | ATTGCGTAACC | 3.54 Kd / Kd of best base at the position | –
21 | ATCACGTAACC | 40.1 Kd / Kd of best base at the position | –

Row | Sequence | binding signal | Kd
22 | ATTACGTAGCC | 1020 Kd / Kd of best base at the position | –
23 | ATTACGTAACG | 3.4 Kd / Kd of best base at the position | –
24 | ACTACGTAACC | 121 Kd / Kd of best base at the position | –
25 | TTTACGTAACC | 6.92 Kd / Kd of best base at the position | –
26 | ATTAGGTAACC | 56.6 Kd / Kd of best base at the position | –
27 | ATTACGTAAAC | 10.5 Kd / Kd of best base at the position | –
28 | ATTACGTAATC | 1.58 Kd / Kd of best base at the position | –
29 | ATGACGTAACC | 3.59 Kd / Kd of best base at the position | –
30 | ATTACGTAACA | 2.19 Kd / Kd of best base at the position | –
31 | ATTACTTAACC | 567 Kd / Kd of best base at the position | –
32 | ATTACCTAACC | 45.8 Kd / Kd of best base at the position | –
33 | AGTACGTAACC | 155 Kd / Kd of best base at the position | –
34 | ATTTCGTAACC | 177 Kd / Kd of best base at the position | –
35 | ATTACGTAAGC | 3.37 Kd / Kd of best base at the position | –
36 | AATACGTAACC | 113 Kd / Kd of best base at the position | –
37 | CTTACGTAACC | 2.33 Kd / Kd of best base at the position | –
38 | ATTAAGTAACC | 133 Kd / Kd of best base at the position | –
